Inhibition data for eleven compounds are collected here from ChEMBL document CHEMBL1157539, “Thousands of chemical starting points for antimalarial lead identification” (Nature, 2010).

The structures appear in SMILES notation. Values joined by “and” are separate entries in the source; they are usually repeats but may differ in a detail not shown here. Equal entries are not always repeated.

Holding throughout (format): functional
Assay [1] has as its system Plasmodium falciparum. Kind of assay: GSK_TCMDC: Inhibition of Plasmodium falciparum 3D7 in whole red blood cells, using parasite LDH activity as an index of growth. Test compounds present at 2uM.
Assay [2] has as its system Plasmodium falciparum. Kind of assay: GSK_TCMDC: Inhibition of Plasmodium falciparum Dd2 in whole red blood cells, using parasite LDH activity as an index of growth. Test compounds present at 2uM.
Assay [3] has as its system HepG2. Kind of assay: GSK_TCMDC: Percent inhibition of human HepG2 cell line. Test compounds present at 10uM.

As for `Br.COC(=O)C(C)(C)c1ccc(CC(C)NCC(O)c2cccc(C(F)(F)F)c2)cc1` (configuration not stated), the results for the Inhibition in assay [1], in assay [2] and in assay [3] were 99%, 98% and 6%, respectively.

Consider `O=C(Nc1ccccc1C(F)(F)F)NC1CCC(CN2CCC(c3c[nH]c4ccccc34)CC2)CC1` (configuration not stated), for which the Inhibition (usually the share of the control response that was lost under treatment) is 96% and 86% in assay [1]; 46% and 34% in assay [3].

Turning to `CC(Cc1ccc(S(=O)(=O)N(C(C)C)C(C)C)cc1)NCC(O)c1cccc(C(F)(F)F)c1.Cl` (configuration not stated), the Inhibition in assay [1] is listed as 96%; in assay [2], 93%; in assay [3] it was 21%.

For `O=C(C=Cc1ccccc1C(F)(F)F)NC1CCC(CN2CCC(c3c[nH]c4ccccc34)CC2)CC1` (configuration not stated), the Inhibition is 100% in assay [1]; 90% and 47% in assay [2]; 47% and 73% in assay [3].

As for `Cl.O=C(CNC1CCCCC1)c1ccc(O)c(O)c1`, the Inhibition was found to be 100% in assay [1], 99% in assay [2] and 61% in assay [3].

On to `CC(Cc1ccc(NC(=O)[C@@H](C)NCCc2cccc(Cl)c2)cc1)NCCc1cccc(Cl)c1.Cl` (some centres not stated), for which the Inhibition in assay [1] came to 99%; in assay [2], 54%; in assay [3], 99%.

For the compound `CC(C)CNCc1cccc(-c2ccc(CN(C(=O)Nc3ccccc3)C3CCN(Cc4ccccc4)CC3)cc2)c1.O=C(O)C(F)(F)F`, the Inhibition in assay [1] is 100%; in assay [2] it was 61%; in assay [3], 41%.

On to `O=C(/C=C/c1ccc(Cl)c(Cl)c1)NCC1CCC(CN2CCC(c3c[nH]c4ccccc34)CC2)CC1` (configuration not stated), for which the Inhibition was 100% in assay [1], 93% in assay [2] and 54% in assay [3].

As to `CN(C)CCCn1cc(C(=O)OC2CC3CCC(C2)N3C)c2cc(-c3ccccc3)ccc21.Cl` (configuration not stated), the Inhibition in assay [1] was 97%; in assay [2], 96%; in assay [3], 97%.

On to `COc1cccc(C(=O)C2CC2CN2CC=C(c3c[nH]c4cccc(Br)c34)CC2)c1` (configuration not stated), for which the values for the Inhibition in assay [1], in assay [2] and in assay [3] were 96%, 85% and 22%, respectively.

For the compound `O=C(Nc1ccc(Oc2ccccc2)cc1)NC1CCC(CN2CCC(c3c[nH]c4ccccc34)CC2)CC1` (configuration not stated), the values for the Inhibition in assay [1], in assay [2] and in assay [3] were 100%, 97% and 55%, respectively.
